Assay results as given in the supplement of paper PMC11732987, “Enantioselective OTUD7B fragment discovery through chemoproteomics screening and high-throughput optimisation” (Communications Chemistry, 2025).

Assays:
Test in all cases: log2 ratio of Biotin-Ahx-Ub-VS probe labelling (fragment/DMSO); higher = less target engagement (more negative = stronger competition), active = hit call of the paper (q ≤ 0.05, log2 ratio ≤ -1)
Settings in all cases: compound concentration: 200 uM; treatment time: 3 h
OTUD6B = molecular target: T1, OTUD6B (UniProt Q8N6M0)
T1 sequence (whole entry): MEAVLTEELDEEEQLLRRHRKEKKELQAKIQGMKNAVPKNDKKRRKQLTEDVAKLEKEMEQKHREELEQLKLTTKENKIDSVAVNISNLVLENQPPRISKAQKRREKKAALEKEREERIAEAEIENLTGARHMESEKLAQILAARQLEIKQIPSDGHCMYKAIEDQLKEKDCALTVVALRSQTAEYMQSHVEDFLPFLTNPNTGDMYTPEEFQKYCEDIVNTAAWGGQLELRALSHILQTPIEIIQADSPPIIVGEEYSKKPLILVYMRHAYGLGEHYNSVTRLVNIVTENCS
How it was run: (§1)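 In triplicate, 495 µg of HEK293T lysate per sample was incubated with fragment at 200 µM or vehicle for 3 h. Biotin-Ahx-Ub-VS was then added to 0.5 µM final for 1 h, and labelled DUBs were captured with NeutrAvidin, digested with LysC and trypsin, and measured by diaPASEF LC-MS/MS. Data are average log2 fragment/vehicle ratios by unpaired t-test from global-median-normalised Spectronaut label-free quantities, restricted to proteins with ≥2 unique peptides.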

OTUD7B = molecular target: T2, OTUD7B (UniProt Q6GQQ9)
T2 sequence (whole entry): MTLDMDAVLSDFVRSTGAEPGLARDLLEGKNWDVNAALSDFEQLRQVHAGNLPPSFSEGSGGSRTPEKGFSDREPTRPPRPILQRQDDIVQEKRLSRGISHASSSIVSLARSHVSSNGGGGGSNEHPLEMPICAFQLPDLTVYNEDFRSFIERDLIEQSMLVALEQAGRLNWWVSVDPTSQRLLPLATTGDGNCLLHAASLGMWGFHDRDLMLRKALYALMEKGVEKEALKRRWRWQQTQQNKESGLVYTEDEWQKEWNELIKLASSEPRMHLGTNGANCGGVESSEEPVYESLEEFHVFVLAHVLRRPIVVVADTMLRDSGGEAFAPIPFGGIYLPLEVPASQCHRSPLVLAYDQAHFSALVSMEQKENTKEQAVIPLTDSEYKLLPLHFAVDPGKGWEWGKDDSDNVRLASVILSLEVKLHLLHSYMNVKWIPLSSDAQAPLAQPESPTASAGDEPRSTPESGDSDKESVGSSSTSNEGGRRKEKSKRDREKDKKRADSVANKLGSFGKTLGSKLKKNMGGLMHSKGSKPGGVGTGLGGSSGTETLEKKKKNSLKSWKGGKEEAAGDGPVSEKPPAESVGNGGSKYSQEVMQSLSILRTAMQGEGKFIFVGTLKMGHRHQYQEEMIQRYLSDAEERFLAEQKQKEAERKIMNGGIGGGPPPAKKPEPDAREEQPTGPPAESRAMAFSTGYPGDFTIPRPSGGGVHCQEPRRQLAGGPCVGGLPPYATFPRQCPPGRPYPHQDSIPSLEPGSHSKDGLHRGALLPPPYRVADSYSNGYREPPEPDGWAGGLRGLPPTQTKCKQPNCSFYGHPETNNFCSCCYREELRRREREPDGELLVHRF
How it was run: as §1

PRPF8 = PRPF8 (UniProt Q6P2Q9)
How it was run: as §1

PSMD7 = molecular target: T3, PSMD7 (UniProt P51665)
T3 sequence (whole entry): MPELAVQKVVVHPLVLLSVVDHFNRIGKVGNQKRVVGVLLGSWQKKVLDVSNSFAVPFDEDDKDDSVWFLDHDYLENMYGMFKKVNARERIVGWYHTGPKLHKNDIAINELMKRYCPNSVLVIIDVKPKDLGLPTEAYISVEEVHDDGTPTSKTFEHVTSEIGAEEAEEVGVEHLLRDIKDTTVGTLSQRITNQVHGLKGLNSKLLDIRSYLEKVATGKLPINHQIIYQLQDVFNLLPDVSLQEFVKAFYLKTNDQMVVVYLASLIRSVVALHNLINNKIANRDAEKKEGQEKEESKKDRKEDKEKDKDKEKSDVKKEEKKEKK
How it was run: as §1

UCHL1 = UCHL1 (UniProt P09936)
UCHL1, sequence (P09936 whole entry, looked up): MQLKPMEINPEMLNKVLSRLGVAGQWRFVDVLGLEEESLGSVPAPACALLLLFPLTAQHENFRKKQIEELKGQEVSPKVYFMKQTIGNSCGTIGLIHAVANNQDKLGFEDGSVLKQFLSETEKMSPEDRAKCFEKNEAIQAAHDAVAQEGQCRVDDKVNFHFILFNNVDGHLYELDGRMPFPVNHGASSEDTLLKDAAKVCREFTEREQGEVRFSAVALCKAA
How it was run: as §1

UCHL3 = molecular target: T4, UCHL3 (UniProt P15374)
T4 sequence (whole entry): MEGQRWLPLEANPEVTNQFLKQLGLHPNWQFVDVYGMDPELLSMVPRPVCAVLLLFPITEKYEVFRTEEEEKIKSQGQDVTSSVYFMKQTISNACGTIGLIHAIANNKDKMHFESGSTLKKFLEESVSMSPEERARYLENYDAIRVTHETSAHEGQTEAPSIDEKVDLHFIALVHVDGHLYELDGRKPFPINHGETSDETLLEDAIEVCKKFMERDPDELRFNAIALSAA
How it was run: as §1

UCHL5 = molecular target: T5, UCHL5 (UniProt Q9Y5K5)
T5 sequence (whole entry): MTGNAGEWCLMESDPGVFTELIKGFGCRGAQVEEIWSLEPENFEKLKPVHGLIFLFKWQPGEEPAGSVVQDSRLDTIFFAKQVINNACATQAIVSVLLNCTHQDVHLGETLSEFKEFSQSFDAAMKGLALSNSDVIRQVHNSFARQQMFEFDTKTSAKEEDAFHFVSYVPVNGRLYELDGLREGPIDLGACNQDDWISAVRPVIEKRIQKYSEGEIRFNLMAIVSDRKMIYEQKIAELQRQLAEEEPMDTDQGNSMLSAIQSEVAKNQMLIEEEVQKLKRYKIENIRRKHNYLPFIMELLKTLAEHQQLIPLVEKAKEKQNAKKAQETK
How it was run: as §1

USP10 = USP10 (UniProt Q14694)
USP10, sequence (Q14694 whole entry): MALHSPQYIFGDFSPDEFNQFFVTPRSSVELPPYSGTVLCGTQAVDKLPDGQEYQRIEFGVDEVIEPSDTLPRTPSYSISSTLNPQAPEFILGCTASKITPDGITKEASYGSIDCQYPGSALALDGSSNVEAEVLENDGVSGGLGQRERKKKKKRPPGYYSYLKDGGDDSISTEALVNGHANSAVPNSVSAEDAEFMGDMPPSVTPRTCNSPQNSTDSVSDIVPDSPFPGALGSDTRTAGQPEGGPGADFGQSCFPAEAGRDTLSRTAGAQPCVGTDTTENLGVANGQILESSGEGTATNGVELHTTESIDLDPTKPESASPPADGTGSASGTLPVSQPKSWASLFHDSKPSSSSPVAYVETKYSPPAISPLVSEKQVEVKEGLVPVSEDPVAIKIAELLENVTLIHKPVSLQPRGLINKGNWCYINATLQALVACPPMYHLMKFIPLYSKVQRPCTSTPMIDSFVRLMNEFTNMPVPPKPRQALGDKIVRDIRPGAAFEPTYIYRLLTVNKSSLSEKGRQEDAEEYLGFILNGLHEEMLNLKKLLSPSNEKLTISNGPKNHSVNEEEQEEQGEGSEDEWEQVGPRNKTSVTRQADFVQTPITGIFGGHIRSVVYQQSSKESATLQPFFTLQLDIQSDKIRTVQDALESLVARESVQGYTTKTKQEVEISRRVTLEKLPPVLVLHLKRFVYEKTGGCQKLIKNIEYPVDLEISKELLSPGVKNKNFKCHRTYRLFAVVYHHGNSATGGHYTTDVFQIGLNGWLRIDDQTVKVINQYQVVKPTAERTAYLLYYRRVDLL
How it was run: as §1

USP15 = molecular target: T6, USP15 (UniProt Q9Y4E8)
T6 sequence (whole entry): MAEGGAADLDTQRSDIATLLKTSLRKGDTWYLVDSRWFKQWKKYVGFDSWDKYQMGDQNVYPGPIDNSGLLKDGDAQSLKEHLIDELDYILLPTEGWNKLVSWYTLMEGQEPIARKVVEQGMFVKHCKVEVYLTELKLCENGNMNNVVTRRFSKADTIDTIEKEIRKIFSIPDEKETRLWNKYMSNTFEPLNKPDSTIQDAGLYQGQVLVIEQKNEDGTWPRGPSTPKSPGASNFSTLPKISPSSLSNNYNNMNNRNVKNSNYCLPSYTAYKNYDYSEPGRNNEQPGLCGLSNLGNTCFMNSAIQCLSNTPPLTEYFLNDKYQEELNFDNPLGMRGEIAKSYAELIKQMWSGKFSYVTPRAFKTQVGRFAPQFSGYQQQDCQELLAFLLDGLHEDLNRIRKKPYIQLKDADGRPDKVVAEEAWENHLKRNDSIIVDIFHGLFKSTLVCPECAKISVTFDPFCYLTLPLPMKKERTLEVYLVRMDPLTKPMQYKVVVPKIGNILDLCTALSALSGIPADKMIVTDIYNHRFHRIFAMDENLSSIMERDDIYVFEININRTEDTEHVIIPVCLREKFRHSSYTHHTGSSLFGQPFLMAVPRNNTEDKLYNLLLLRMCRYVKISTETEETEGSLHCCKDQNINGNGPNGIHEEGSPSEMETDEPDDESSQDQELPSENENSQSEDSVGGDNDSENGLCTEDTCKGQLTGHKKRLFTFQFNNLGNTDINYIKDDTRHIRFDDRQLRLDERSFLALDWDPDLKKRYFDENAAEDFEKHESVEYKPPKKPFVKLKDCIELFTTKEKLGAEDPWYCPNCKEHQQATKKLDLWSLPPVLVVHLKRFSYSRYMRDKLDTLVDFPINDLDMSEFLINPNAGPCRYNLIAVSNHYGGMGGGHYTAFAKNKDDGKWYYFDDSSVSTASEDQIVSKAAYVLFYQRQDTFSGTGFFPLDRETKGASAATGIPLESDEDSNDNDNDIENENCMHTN
How it was run: as §1

USP16 = USP16 (UniProt Q9Y5T5)
USP16, sequence (Q9Y5T5 whole entry, looked up): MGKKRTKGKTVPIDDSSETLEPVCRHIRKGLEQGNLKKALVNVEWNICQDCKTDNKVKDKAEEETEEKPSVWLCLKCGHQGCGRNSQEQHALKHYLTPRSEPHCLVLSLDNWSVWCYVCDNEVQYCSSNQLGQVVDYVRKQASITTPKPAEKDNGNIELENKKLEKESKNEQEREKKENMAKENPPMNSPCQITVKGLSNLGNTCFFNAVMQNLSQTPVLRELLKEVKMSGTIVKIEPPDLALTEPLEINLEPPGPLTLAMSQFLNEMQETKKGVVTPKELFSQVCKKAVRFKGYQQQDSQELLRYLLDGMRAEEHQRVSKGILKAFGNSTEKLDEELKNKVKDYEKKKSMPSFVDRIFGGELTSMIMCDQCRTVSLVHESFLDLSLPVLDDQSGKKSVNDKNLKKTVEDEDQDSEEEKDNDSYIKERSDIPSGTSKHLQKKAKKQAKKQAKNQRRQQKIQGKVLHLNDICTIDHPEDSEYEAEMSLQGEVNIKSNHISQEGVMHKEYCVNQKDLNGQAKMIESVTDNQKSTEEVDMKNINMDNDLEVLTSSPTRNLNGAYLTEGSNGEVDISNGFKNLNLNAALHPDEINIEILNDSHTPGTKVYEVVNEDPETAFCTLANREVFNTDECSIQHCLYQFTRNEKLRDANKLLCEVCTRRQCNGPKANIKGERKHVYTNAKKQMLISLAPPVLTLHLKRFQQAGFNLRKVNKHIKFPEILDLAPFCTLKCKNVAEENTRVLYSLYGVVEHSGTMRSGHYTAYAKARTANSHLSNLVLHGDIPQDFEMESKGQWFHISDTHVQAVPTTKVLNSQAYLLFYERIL
How it was run: as §1

Measured: log2 ratio of Biotin-Ahx-Ub-VS probe labelling

O=C(CCl)N1CCCC1c1ccsc1 (stereo not given)
active: UCHL1 -1.81
inactive: OTUD6B -0.452 | OTUD7B -0.521 | PRPF8 0.0505 | PSMD7 -0.39 | UCHL3 -0.121 | UCHL5 -0.228 | USP10 -0.161 | USP15 -0.548 | USP16 -0.254
